# Cycloheximide cs: counter-screen for Shiga toxin inhibitors: cycloheximide protein synthesis inhibition; max response, %; cell reporter, cycloheximide protein synthesis inhibition counterscreen; 12% of 300,000 active; AID 2314; in the data active means max response mostly above about 13%, no sharp cut-off; inactive means mostly below about 14%; further: read at 38.3 µM for the half of the compounds with a filed dose; 0% is about no effect
# Shiga toxin inh: Shiga toxin inhibition; Vero cells, Shiga toxin protein synthesis inhibition reporter; inhibition, % at 38.7 µM; 9.2% of 290,000 active; AID 2315; in the data active means inhibition mostly above about 28%, no sharp cut-off; inactive means mostly below about 43%; further: 0% is about no effect
# Pf growth 96h: P. falciparum growth inhibition at 96 hours | AID 504834 | P. falciparum luciferase reporter growth, 96 h | 6.9% of 320,000 active | Potency, µM (titrated, usually from 28.7 µM), without a hit: at the highest dose activity change, negative = inhibition, hits mostly inhibitors; further: potency means the concentration at half of the fitted maximal effect; on the % scale 0 is the no-effect control and ±100 the full control effect
#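 Delayed-death screen, second-generation endpoint: infected erythrocytes, 2% hematocrit, 0.05% parasitemia final; 96 hours at 37 C, 5% CO2; luciferase detection reagent; luminescence decrease equals reduced growth.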
# Pf growth 48h: P. falciparum growth inhibition at 48 hours (one generation) | P. falciparum luciferase growth in erythrocytes, 48 h | Potency, µM (top dose mostly 28.7 µM), for the others: at the top dose activity change, negative = inhibition, hits mostly inhibitors | 5.9% of 310,000 active; further: potency means the concentration at half of the fitted maximal effect; on the % scale 0 is the no-effect control and ±100 the full control effect
#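 Parasite viability was followed by luminescence of a genomically integrated firefly luciferase. Cultures held 0.1% parasitemia at 2% hematocrit (final), incubated under 5% CO2 at 37 C.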
# HCMV antiviral: human cytomegalovirus inhibition | 4.5% of 410,000 active | activity change, negative = inhibition, % at 57.5 µM | AID 1259415 | HFF cells, HCMV-luciferase reporter, 72 h; active compounds read low; in the data active means activity change below about -60%; inconclusive means no clear call, values can overlap the other calls; inactive means above about -39%; further: on the % scale 0 is the no-effect control and ±100 the full control effect
#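 HFF cells seeded 16 h at 37C, treated with compounds, infected with luciferase-reporter HCMV at MOI 1 PFU/cell; luciferase read at 72 h post infection, normalized to buffer-only and Salinomycin controls.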
# * = called active by the depositor; u = inconclusive; x = no result shown; [ ] = remark or other dose. Most compounds without a hit are left out; they make up all but 20% or so of the library. Unless noted, the call rests on the fitted dose curve; in most records, active means well fitted inhibition curve with a large enough effect; inconclusive means small, poorly fitted or top-dose-only effect, or another doubt; inactive means no such curve, though single readings can be large or run the other way.
SMILES,Cycloheximide cs,Shiga toxin inh,Pf growth 96h,Pf growth 48h,HCMV antiviral
CC(C)C(NC(=S)NCc1ccccc1)C(=O)O (centres undefined),2.3,11.3,x,16.0%,50.0
CCOc1ccccc1CNC(=O)c1ccc2nc(Cc3ccc(OC)cc3)oc2c1,x,x,x,x,-31.8
CCOC(=O)[C@]12CCCC=C1N(CCC1=CCCCC1)C(=O)[C@H](CC(=O)NCc1cccc(C(F)(F)F)c1)C2,x,x,x,x,57.0
CN(N=Cc1ccc([N+](=O)[O-])cc1)c1ccccn1,x,x,x,x,-69.8*
Cc1cccc(S(=O)(=O)c2c(N)n(/N=C/c3cccnc3)c3nc4ccccc4nc23)c1,-2.6,-26.2,x,-19.7%,u
COCCN1C(=O)C(=O)/C(=C(/O)c2ccc(C)cc2)C1c1ccccn1 (centres undefined),12.7,21.6,3.29µM*,-3.1%,-17.1
CCN(CC)C(=O)/C(C#N)=C/c1cc(O)c(O)c([N+](=O)[O-])c1,x,x,u,-28.7%,x
Cc1ccc(C(=O)NNc2cc(N3CCCC3)nc(N3CCCC3)n2)cc1,1.9,-7.6,-7.6%,4.65µM*,x
CS(=O)(=O)Nc1ccc(C2=NN(C(=O)c3ccco3)C(c3ccc(F)cc3)C2)cc1 (centres undefined),7.4,-9.1,u,u,-3.8
CCCCC1CCC(C(=O)N(CCOC)c2c(N)n(CC(C)C)c(=O)[nH]c2=O)CC1 (centres undefined),x,x,-9.9%,12.0%,62.0
COCCc1ncc(CN2CCC(C(=O)Nc3ccc(-n4cccn4)cc3)CC2)cn1,9.5,-2.9,0.9%,u,x
Cc1ccc(S(=O)(=O)Cn2nnnc2C(C(C)C)N2CCC(O)CC2)cc1 (centres undefined),-3.4,14.8,10.0%,-0.8%,8.0
CC(C)CC(=O)Nc1nnc(S(=O)(=O)N2c3ccccc3CC2C)s1 (centres undefined),-1.1,-4.9,9.28µM*,52.9%,7.1
CCCC(=O)NC(Nc1cccc(C(F)(F)F)c1)C(Cl)(Cl)Cl (centres undefined),0.8,-8.1,1.85µM*,u,28.6
Cc1cc(C(=O)N2CCC2(C)C(=O)Nc2cccc3c2CCCC3)nn1C (centres undefined),x,x,x,x,-27.5
O=C(/C=C/c1ccco1)NC(=S)Nc1ccccc1N1CCOCC1,-2.7,-13.8,u,13.1µM*,71.6
C[n+]1ccccc1/C=C/c1cc(Br)ccc1O,-2.0,2.8,u,0.738µM*,-23.2
Cc1ccc(C)c(NC(=O)c2ccc3c(c2)N(Cc2ccc(F)cc2)C(=O)CS3=O)c1 (centres undefined),-0.8,14.7,-11.5%,3.29µM*,u
CN(C(=O)COC(=O)c1ccccc1SCC(=O)NC1CCCCCCC1)C1CCS(=O)(=O)C1 (centres undefined),-5.0,21.2,-13.9%,3.6%,u
CC(C)CN1CCN(Cc2cn(C)c3ccccc23)CC1CCO (centres undefined),-0.7,-2.6,u,-7.1%,29.3
CCCn1c(NCc2ccc3c(c2)OCO3)nc2ccccc21,20.5*,33.7,u,-27.5%,61.6
Cc1ccc(NC2=CC(=O)c3sc(C)nc3C2=O)cc1,-12.7,-7.5,x,x,x
CC(C)(C)c1ccc(NC(=O)C2CCCN(c3cnccn3)C2)cc1 (centres undefined),15.9*,34.4,-19.5%,u,u
Cc1ccc(NC(=O)CSc2ncn[nH]2)c([N+](=O)[O-])c1,x,x,x,x,-24.4
Cc1ccc(/C=N/NC(=O)c2ccncc2)o1,2.9,15.3,83.9%,23.7%,20.7
SMILES,Cycloheximide cs,Shiga toxin inh,Pf growth 96h,Pf growth 48h,HCMV antiviral
Cc1nc2ccc(NC(=O)Cc3ccc(Br)cc3)cc2s1,1.7,-8.5,14.9%,-12.4%,-28.1
COC(=O)c1ccc(CSc2nnc(-c3ccncc3)o2)cc1,-0.7,-1.0,12.0%,13.6%,-67.7*
Cc1ccc(NC(=O)NNC(=O)c2cc3ccccc3cc2O)cc1,-0.9,-3.5,0.0%,24.8%,36.8
O=C(Cc1cccc2ccccc12)N/N=C/c1ccc(F)cc1,-1.2,-14.9,u,u,-17.9
CC(C)CN(C)C(=O)CCc1nnc(Cc2ccc(-c3ccccc3)cc2)o1,22.1*,38.1,u,u,13.7
COc1cc(OC)cc(-c2c(-c3cccs3)c3cc(-c4ccc(OCc5ccccc5)cc4)ccc3n2C)c1,x,x,x,x,0.9
COc1ccccc1OCC(=O)Nc1sc2c(c1C(N)=O)CCC2,x,x,x,x,-3.0
Cc1ccc(OC(C)C(=O)N2CC(=O)Nc3ccccc32)cc1 (centres undefined),-0.7,-5.7,-21.3%,-5.6%,-18.5
Cc1ccc(S(=O)(=O)N(C)CC(=O)N2CCCCCCC2)cc1,x,x,u,8.8%,-28.1
Cc1sc2ncnc(NC3CCN(Cc4ccccc4)CC3)c2c1C,-1.9,-14.0,-8.1%,-13.9%,-80.7*
O=c1c2cc(Br)ccc2[nH]c(=S)n1Cc1ccccc1,7.0,-12.1,-3.6%,u,-62.8*
COc1cc2c(cc1NC(=O)CCC(=O)O)oc1ccccc12,4.2,1.3,u,27.5%,-4.6
Cc1ccc(C(c2nnnn2C(C)(C)C)N(Cc2ccco2)Cc2cccs2)cc1 (centres undefined),17.0,34.2,x,13.1µM*,-25.8
CC(C)(C)OC(=O)C[C@@H]1C/C=C\C[C@H](CC(=O)N[C@H](CO)Cc2ccccc2)C(=O)N[C@H](C(C)(C)C)COC1=O,x,x,x,x,-11.0
COc1ccc(-c2cc(C(=O)Nc3c(C)n(C)n(-c4ccccc4)c3=O)no2)cc1,5.1,42.3,8.28µM*,u,-15.3
COc1ccc(C(=O)c2nc3c(n2O)CCCCC3)cc1,48.1*,24.7,-29.2%,x,26.9
CCCCCCOc1ccc(/C=C/C(=O)Nc2sc3c(c2C(=O)OC)CCC3)cc1OC,x,x,x,x,-107.4*
Cc1[nH]c2ccc(C(=O)N3CCC(C(N)=O)CC3)cc2c1C,x,x,x,x,50.5
Cc1ccc(Sc2cc(C(F)(F)F)nc(N(C)C)n2)cc1,3.6,-14.6,23.6%,-1.7%,-5.7
COC(=O)C(C(=O)OC)C(C(=O)OC)C(C(=O)OC)C(=O)OC,5.8,9.8,x,17.9%,-88.0*
O=C(Cn1c(=O)n(Cc2ccc(C(=O)NCc3ccccc3Cl)cc2)c(=O)c2ccccc21)Nc1ccc(F)c(Cl)c1,x,x,x,x,19.4
Cc1cc(C)c[n+](C(C)C(=O)c2ccc(-c3ccccc3)cc2)c1 (centres undefined),-2.2,-10.0,27.9%,1.31µM*,-99.4*
O=C(Nc1ccccc1)c1ccccc1NS(=O)(=O)c1ccc(Cl)s1,8.4,-2.2,1.9%,u,-63.8*
O=C1[C@H]2[C@@H](c3ccc(Cl)cc3)N3C(=O)N(c4cccc(F)c4)C(=O)[C@@]3(Cc3ccc(Cl)cc3)[C@H]2C(=O)N1C1CCCCC1,-2.6,-8.2,u,u,x
Cc1noc(C)c1COc1ccc(C(=O)N2CCC(C(N)=O)CC2)cc1,x,x,x,x,-16.1
SMILES,Cycloheximide cs,Shiga toxin inh,Pf growth 96h,Pf growth 48h,HCMV antiviral
COCCOCCn1c(/C=C/c2ccccc2)nc2ccccc21,20.1*,28.1,-6.9%,0.0%,12.5
c1ccc(CSc2ccc(-c3cccs3)nn2)nc1,43.7*,50.9*,u,200.2%,10.0
COC(=O)CCN(C(=O)C1C2CC3CC(C2)CC1C3)c1ccccn1 (centres undefined),-1.8,-6.6,-11.3%,-14.2%,12.4
Cc1ccc(-n2c(C)cc(/C=C3\NC(=O)NC3=O)c2C)c(C)c1,12.8,1.4,13.1µM*,13.1µM*,-16.5
COc1cccc(N2CCN(C(c3ccccn3)c3nnnn3C(C)(C)C)CC2)c1 (centres undefined),-3.2,-3.2,u,u,-6.1
CCOc1ncccc1C(=O)OCC(=O)Nc1nnc(-c2ccccc2)o1,x,x,-27.8%,u,-3.8
Cc1ccc(Cn2ccc(NC(=O)c3cc(-c4cccs4)on3)n2)cc1,-2.6,-3.7,u,10.4µM*,-25.6
COc1ccccc1C(=O)Nc1cccc(NC(C)=O)c1,7.1,21.5,0.0%,10.4%,-26.0
